Measured values taken from PubChem BioAssay AID1347426 (Functional Genomics Laboratory (NCATS/FGL), 2020).
About 1,400 (4.5%) of roughly 31,000 sequences were called active. Many of the other results were omitted from the sample, so actives are more common in it than they were. A number with no mark means an inactive call.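 The calls were made as follows: active = median seed-adjusted z-score above 1 or below -1; inactive = the rest.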

Assay: Novel Modifiers of Survival Motor Neuron (SMN) Protein: Gene Identification via Genome-wide siRNA Screen;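 also: luminescence tracks full-length SMN protein made from the SMN2 reporter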
Details: HEK293T SMN2-luciferase reporter, siRNA knockdown, 72 h; actives lie on both sides
In short: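 Genome-wide siRNA screen (10418 genes, 3 siRNAs each, 1 pmol per well) by reverse transfection in HEK293T cells stably carrying an SMN2-luciferase reporter; luminescence after 72 hours, normalized to negative-control siRNA, log10-transformed, MAD-scored.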

Row | Sequence | median seed-adjusted z-score
1 | GGCUUGAUAUUUGACAGAATT against BBOX1 | 0.152
2 | GGAGAGUGCUACAAGGUGATT against COL6A2 | 0.0119
3 | CGGUGAACGGGUUGGAGAATT against PAX9 | -1.16 (active)
4 | CGGAUGUUCUUUACACUAUTT against HNRNPL | 1.04 (active)
5 | GCAAGUUAGUGGAUUAAAATT against FOXP1 | -0.198
6 | GCAUCUAUGUCAACAAGAUTT against POLR2I | -3.27 (active)
7 | GGAUCGGAUGGAUAAGAAUTT against CTTN | -0.314
8 | CAAGCGAAUUAACUAUCUATT against GJB3 | -0.198
9 | GCAAGUAUUUUGACAAGGUTT against KIF7 | 0.0274
10 | CCAUCGUCAUGGAUCCAGATT against KDR | 0.0728
11 | AAACAAUCCGAAAAUAUGATT against KLK13 | 0.452
12 | CAAGACCGAGAGAACAAUATT against ENOX1 | 0.0694
13 | AGAGCGAGCCUUUGCUGAUTT against DAD1 | -0.45
14 | UCCUUGUUGUGGACAGGGATT against SPINK4 | -0.0134
15 | GAAAGGCAGUUUUCGUAAATT against NXF3 | 0.672
16 | GGAUGUGAACGGGCACAUUTT against CDC42BPG | 0.153
17 | GAUUGAAACUGACAAGACATT against DLST | 1.16 (active)
18 | CAGACUUAUUGUAACAAGATT against ENPP3 | 0.66
19 | GGAUCAAGGCUAUGUGGAUTT against CYB5R1 | 0
20 | CGUCAUCUUUGCGAAGAUUTT against EHD2 | 0.0989
21 | GCAGCAACAUUAUUGUCUUTT against CLDN17 | 0
22 | CGUCUUUCCAGAAUUCAAATT against HGS | 1.16 (active)

Row | Sequence | median seed-adjusted z-score
23 | CUAUCAUAGUGACAAGCGATT against GJA5 | 0.707
24 | CGCCUCCAGUUUUAACUCUTT against POU2F3 | -1.53 (active)
25 | GGGCUUUGAUAGGAAUGCATT against UBE2K | 0.497
26 | CACUAUAUCUAUAUCGAAATT against PLD1 | 0.518
27 | GAUUAACCAAGGUUGAGAATT against CNGA1 | -1.08 (active)
28 | GGACAUUGAUUAUAUUGGATT against GALC | 0
29 | CCAUUAUCGCUGUCUUCUATT against CXCR7 | -0.511
30 | ACUGGGCUCUCUUUACCUATT against DBNL | 0.398
31 | AUCUAGACUUCUCUUUAUATT against FHL3 | 0.105
32 | CUCCUGCAGUUGAAGGUGATT against FKBP8 | -0.304
33 | CAAGUGCGAUAUCACCUUATT against IL4 | -0.192
34 | CUGUGAAAAUGGGACGGGATT against NDUFA6 | -0.457
35 | GGAUUACUCUUUUGGUGCATT against IRF5 | -0.146
36 | CCACCCGGACGAUAUCUUUTT against PPARA | 0.113
37 | CGAACUUCCUCAUCGGCAATT against PRLHR | 0
38 | GAAUCAAUAUAAUCUAGCATT against UBE2Q2 | 0.146
39 | CUGUCCAUCUGGGUCGUGATT against SLC30A2 | -0.402
40 | GCUCUCAUAUCAUUCCAUUTT against PPIL5 | 0
41 | CCUCGAUUCCAUUAUCAUUTT against RECQL4 | 0.475
42 | CUGCAGCUUUUAUCACAAATT against SLC25A33 | -0.0252
43 | CGAGAAUGACUAUCUUCAATT against STK32C | -0.311
44 | GGAACAACGGUGGAGAUUUTT against ITGB5 | -0.00882

Row | Sequence | median seed-adjusted z-score
45 | CUACGAUUCUGGUGGAAUATT against TRRAP | -1.25 (active)
46 | CCUCGAUAUUUUAACCUUUTT against EID2 | -1.04 (active)
47 | GAGCGGACAUGAUAAGCAUTT against CD302 | 0.0818
48 | CGAAGGCCUUGUGAACAGATT against FOSL1 | -0.431
49 | GGAGCUACUGAGAACAUAATT against HOXD4 | 0.566
50 | CCAAGGACCUGGUCUGAAATT against CUGBP1 | 0.086
51 | GGGACAAGUUCGUCAUCUUTT against CRYAA | -1.03 (active)
52 | GCCUAUUCAGAACACCAAUTT against TBP | -1.25 (active)
53 | CCAUAGUCUUCAUCUACGATT against GPR153 | -1.08 (active)
54 | CUAUGGACCAGUCAAAUAATT against NDUFB7 | -0.379
55 | CUGGCUACGUGAAUGUGCATT against ZDHHC12 | -0.0312
56 | GCACCAUUCUAACAAUGGATT against NANS | -1.54 (active)
57 | GGCUCCUCCUUGUACUCAATT against FOXO3 | -0.712
58 | CGAGUGAAGUGGGAUGAGATT against STARD5 | -0.0333
59 | GCUUGUCUUUCAACCCGAUTT against PARP4 | -0.226
60 | GGAAGGUGAUUGAUCCUAATT against HNRNPD | 0.504
61 | GAAAAGGGAUAACUACGAATT against HIVEP3 | 0.516
62 | GCAGGGUGCACAUAUCAUUTT against VNN3 | 0.343
63 | GAGCUGAUCUGUUACAAGUTT against DAK | -0.372
64 | CGUUUCAGUCGUUUCAAAATT against POLR2D | -3.79 (active)
65 | GCAAGGUUUAAUGAACAAATT against GTF2E1 | 1.76 (active)
66 | CAACAGAAUAUGCCGUAUATT against SNRPA1 | -2.71 (active)

Row | Sequence | median seed-adjusted z-score
67 | GGAACACGCUGACAGGACATT against FZR1 | 0.729
68 | GACUAUCUUUUUAGGCAAATT against BRIP1 | 0.312
69 | CAAUCCAUGUCAUAGGGAATT against ZNF702 | 0.204
70 | GCACGACUGUUACUGGACUTT against POLRMT | 0.0812
71 | GCAUCAGGUGAACAUCAAATT against TRIM16 | 0.345
72 | CAAACUCUACAUCACCUUUTT against GPR32 | -1.2 (active)
73 | CCGUAUUUCUAGUUCCCUUTT against ZNF442 | 1.06 (active)
74 | GGACAAUAGACUUUAGAGATT against NCALD | 0
75 | GCAAAUCUAUUUUCGGAAATT against AGTPBP1 | -0.201
76 | CAUCAUUACUGUUGAGGGATT against CSRP2BP | -0.526
77 | UGCUCUACUUCUUAAGUGATT against STARD8 | -0.135
78 | GGAGGAUGACAAGAUCUAUTT against RNF113A | -0.128
79 | GGCUGUCUGCUGUACGAGATT against NEK6 | -0.674
80 | CGAUGUCAGUAGGAACCUUTT against PSMC1 | -2.23 (active)
81 | CCAUCCCACUGGUCACAUUTT against SLC7A8 | -0.134
82 | GGUUCUAACUUCGAAAAAUTT against DNAJC8 | -1.62 (active)
83 | UGGUGUACACUGUUACUCATT against LOC158381 | 0
84 | CAACGAAAAUCUAAAUGCATT against HMMR | 0.389
85 | CAUGGGCUCUAUUACGCUUTT against SPEN | -1.69 (active)
86 | CAACAACAAUCAUAGCUGATT against SSBP1 | -0.456
87 | GCAAGCUGCUGAUCGAGUUTT against KAT5 | 0.32
88 | GAGGCAAUAUGAAACGAGUTT against CKMT2 | -0.862

Row | Sequence | median seed-adjusted z-score
89 | AGACCGACCUGGGCAUGAATT against SARM1 | 0.343
90 | AGCUCAACCAUAACGUGAATT against DIRAS2 | -1.25 (active)
91 | AGCUCAACGUGCUGGAUUATT against PIP5KL1 | -0.819
92 | CUAUCAUGGAAGAUGCUGATT against B3GNT4 | 0.124
93 | CCAUCUCCCUUGUGCUGCATT against NINJ1 | -0.061
94 | GGACACGGGUGUCAUCCUATT against UBASH3A | -1.1 (active)
95 | CUAUCUCACCAAGAUCUAUTT against PODN | 0.589
96 | AGACCGCACUGACAGAGGATT against BAIAP2 | -0.0497
97 | CAACUGCAGCAGAUUCUAATT against MNAT1 | -0.335
98 | GGUAAGGCCUUAUAAUGUATT against KHK | 0
99 | GCAUCUGAAGACUCAGGCATT against TAZ | 0.0549
100 | GGAUGCGUUUUCUGACAAATT against GPR149 | -0.186
101 | GAAUUAGAGUUGAGGGUAATT against MYBPC1 | 0.295
102 | GCUCAGUUCUCGUCAAGGATT against ARIH2 | 0.0449
103 | GGAUUAUGAGUACCGAGAATT against MAP3K14 | -0.0609
104 | CAACGAUAUUUGGAUAUCUTT against DPP8 | -0.0209
105 | CUACGAAUCUGUGAAUGAATT against ERH | -1.25 (active)
106 | GACUAUUCCCUGCACCACATT against ABHD9 | 0.486
107 | CCUCCGUCCUGUUUAGGAATT against LCN2 | 0.123
108 | GAGCUGACUUUCUGACCAATT against RAB7A | 0.169
